Results on 4 compounds are retold here after PubChem BioAssay.

A short description of experiment [1]: Wnt pathway potentiators raising nuclear beta-catenin – imaging, WNT3A-conditioned medium, mouse C2C12, NPC library, primary screen (AID 1117326; in the data active = nuclear beta-catenin stimulation mostly above about 4.2%, no sharp cut-off; inactive = mostly below about 10%). Conditions: stronger effect = higher value.
A short description of experiment [2]: stimulators of insulin release from INS-1E, primary screen, cell-based, 5 mM glucose, NPC library (AID 1117329;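 active = compound raises insulin release from rat beta cells at 5 mM glucose, no numeric limit stated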). The settings on record: rat INS-1E insulin secretion, at 10 µM, stronger effect = higher value.
Experiment [3] is described as follows: growth inhibition of GSK3B-pretreated HCT116 cells – cell-based, CellTiter-Glo, 0.2 to 20 µM (AID 1117336;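 active = compounds lowering colon cancer cell viability after pretreatment blocking the GSK3B kinase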). Conditions: HCT116 viability after GSK3B inhibitor, at 20 µM, stronger effect = higher value.
The nature of experiment [4]: inhibition of endothelial tube formation, primary screen, imaging, VEGF stimulated, CD31 staining, tube area, NPC library (AID 1117340;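 active = compound that reduces growth-factor-driven endothelial tube area in a mixed cell culture, no cutoff stated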). The settings on record: VEGF-stimulated ADSC/ECFC co-culture, at 10 µM, stronger effect = higher value.
Experiment [5] in a line: GLP1 release stimulators, primary, NCI-H716, NPC library (AID 1117341;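 active = compound raises GLP1 secretion from the human gut endocrine cells, with no numeric limit stated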). Conditions: NCI-H716 cells, at 10 µM, stronger effect = higher value.
Experiment [6] is described as follows: HCT116 colon cancer cell growth inhibition, primary screen, CellTiter-Glo luminescence, NPC library (AID 1117342). The settings on record: at 20 µM (top of the series). A general note: In ATP-based viability assays light output follows the ATP content of the culture.
Experiment [7] in a line: reduced SW480 viability measured with CellTiter-Glo, NPC library, primary (AID 1117343;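 active = compounds that lower viability of the colon cancer cells in the luminescence readout, with no numeric limit stated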). The settings on record: CellTiter-Glo luminescence; at 20 µM (top of the series) unless noted.
A short description of experiment [8]: NPC library primary testing for decreased DLD-1 cell viability via CellTiter-Glo (AID 1117346;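 active = compounds that lower survival of DLD-1 colon cancer cells in the luminescence readout, no cutoff given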). The settings on record: DLD-1 viability, CellTiter-Glo luminescence; at 20 µM (top of the series).
The nature of experiment [9]: EMT-state selective cytotoxicity in co-culture – imaging, PC-3E GFP, TEM4-18 mCherry, primary screen (AID 1345086;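 active = compounds killing one labelled cell type while sparing the other, by normalised counts and ratio limits, not self-fluorescent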;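 as to all read-outs here: cells exposed to compound for 72 h before imaging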;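 as to red/green cell ratio (normalised): normalised mesenchymal count divided by normalised epithelial count so high means epithelial killing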). The settings on record: PC-3E GFP / TEM4-18 mCherry co-culture, imaging cell counts, at 1 µM; for red/green cell ratio (normalised): actives lie on both sides, counts scaled to control wells, 1 = unselective.
Experiment [10] can be described thus: MELAS cybrid and Rieske KO viability enhancers – cell-based, MELAS cybrids, Rieske KO mouse fibroblasts, CellTiter-Glo, primary screen (AID 1508586;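 active = mean z-score across replicates of 1.96 or higher in either the MELAS or the Rieske mutant cell line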;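 also: z relative to plate mean and SD of compound and empty wells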). Conditions: low glucose.
Experiment [11] deals with NAD(+) hydrolase SARM1 (Homo sapiens) (UniProt Q6SZW1). The experiment in a line: blocking NAD cleavage by SARM1 SAM-TIR – cell lysate, NAD-Glo luminescence (AID 1508614;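 active = compound whose remaining NAD level is above about 45 nM, limit read from the data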;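 also: higher remaining NAD means stronger inhibition of SARM1 NADase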). Conditions: SAM-TIR HEK293T lysate NADase, at 1 µM, stronger effect = higher value.
Sequence of NAD(+) hydrolase SARM1 (Homo sapiens) (Q6SZW1 whole entry, looked up): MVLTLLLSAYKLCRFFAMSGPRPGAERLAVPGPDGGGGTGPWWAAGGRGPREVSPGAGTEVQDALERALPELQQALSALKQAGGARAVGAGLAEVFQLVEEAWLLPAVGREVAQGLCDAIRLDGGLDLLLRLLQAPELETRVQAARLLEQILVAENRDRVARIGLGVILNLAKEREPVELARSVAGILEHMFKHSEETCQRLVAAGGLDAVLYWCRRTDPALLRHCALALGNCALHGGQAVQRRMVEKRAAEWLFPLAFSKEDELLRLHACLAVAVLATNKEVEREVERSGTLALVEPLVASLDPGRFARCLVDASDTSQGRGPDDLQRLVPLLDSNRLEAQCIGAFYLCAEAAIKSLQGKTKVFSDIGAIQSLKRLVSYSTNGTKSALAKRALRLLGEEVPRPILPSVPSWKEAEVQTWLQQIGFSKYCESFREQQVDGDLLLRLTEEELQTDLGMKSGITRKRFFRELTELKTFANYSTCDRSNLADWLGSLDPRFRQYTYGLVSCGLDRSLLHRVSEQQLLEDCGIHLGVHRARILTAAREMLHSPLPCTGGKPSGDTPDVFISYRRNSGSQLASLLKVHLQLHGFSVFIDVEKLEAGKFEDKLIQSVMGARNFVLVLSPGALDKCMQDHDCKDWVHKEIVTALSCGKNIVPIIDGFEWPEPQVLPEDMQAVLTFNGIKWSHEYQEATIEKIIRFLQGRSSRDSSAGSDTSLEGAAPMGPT
The nature of experiment [12]: galactose survival enhancers in mitochondrial complex I cybrids – cell-based, galactose medium, ATP luminescence, primary screen (AID 1645843;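 active = z-score of at least 1.8 in each of two replicates, scored against plate mean and spread of sample wells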;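 also: positive z means more ATP and so rescue of galactose-driven cybrid death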). The settings on record: complex I mutant cybrid cells, 72 h, stronger effect = higher value.
Experiment [13] is described as follows: P. berghei load reduction in hepatocytes – cell-based, HepG2, luciferase luminescence, HepG2 viability, primary screen (AID 624349; in the data active = parasite load remaining mostly below about 12%, no sharp cut-off; inactive = mostly above about 10%;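 also: 100% = mean of DMSO negative control wells on the same plate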). Conditions: P. berghei liver stage in HepG2, luciferase luminescence, concentration not given here; parasite load remaining: stronger effect = lower value; viability: measured here: HepG2 viability without parasites.
A short description of experiment [14]: viability loss with induced miR-34 in A549 – imaging, A549 dox-inducible miR-34, nuclei and caspase counts, primary screen (AID 1347080;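 active = compounds whose cell count with miR-34 switched on is under 0.7 times the count with it off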). The settings on record: A549 miR-34 inducible, Hoechst nuclei count, 48 h.
The mark [15] stands for this setting: measured here: epithelial PC-3E GFP cell survival.
[16] abbreviates: measured here: mesenchymal TEM4-18 mCherry cell survival.
Where [17] appears, read: stronger effect = lower value, cell number ratio, induced over uninduced.
Setting [18] is: measured here: relative caspase fold change +Dox/-Dox.
The mark [19] stands for this setting: measured here: total cells with miR-34 induction, stronger effect = lower value.
Where [20] appears, read: measured here: total cells without miR-34 induction.

Where “and” joins values, the source holds several entries; their conditions need not be identical. Equal values may be shown once. Calls of active or inactive are those of the source.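 The calls were made as follows, unless noted: active = compounds that lower survival of HCT116 colon cancer cells in the luminescence readout, no numeric limit stated; inactive = the rest.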

`CN(C)CCCOc1nn(Cc2ccccc2)c2ccccc12`: the nuclear beta-catenin stimulation was 2.1% (inactive) in experiment [1] (at 10 µM) and 0.5% in [1] (stimulation, at 2 µM). Also, the insulin secretion stimulation in experiment [2] is 86.5% (active). Moreover, in experiment [3], the viability decrease is 21.7% (inactive). Further, the tube area decrease in [4] was 12.8% (inactive). Moreover, the GLP1 secretion stimulation in [5] is 6% (inactive). In addition, in experiment [6], the inhibition of viability is 46% (inactive). The viability decrease (inhibition) in experiment [7] was 82.6% (active); in experiment [8] it was 84.1% (active). Moreover, the red/green cell ratio (normalised) in [9] was 0.88 (inactive). Besides, the values for the normalised cell number in [9] (setting [15]) and in experiment [9] (setting [16]) were 1.01 and 0.89, respectively. Further, the z-score in [10] (MELAS cybrid survival, CellTiter-Glo 48 h, stronger effect = higher value) was -0.315 (inactive) and 0.45 (inactive) and -0.608 (inactive); in experiment [10] (Rieske KO mouse fibroblast survival, CellTiter-Glo 72 h), -0.145 and 0.0321 and -1.45; in experiment [12], -0.89 (inactive). Further, the remaining NAD in experiment [11] was 10 nM (inactive).
A word on the viability: it is the share of living cells, or the viability signal relative to a control. As for `COc1cc(N)c(Cl)cc1C(=O)NC1CCN(CCCOc2ccc(F)cc2)CC1OC` (stereo unspecified), the parasite load remaining in experiment [13] was 96.4% (inactive). This compound yielded a viability in experiment [13] of 81.1%. For the same compound, the nuclear beta-catenin stimulation in experiment [1] (at 10 µM) was 13% (inactive); in experiment [1] (stimulation, at 2 µM), 3.1%. Besides, the insulin secretion stimulation in experiment [2] was 7.5% (inactive). Also, the viability decrease in experiment [3] was 20.6% (inactive). Further, the tube area decrease in experiment [4] was -0.4% (inactive). The GLP1 secretion stimulation in experiment [5] was 13.3% (inactive). In experiment [6], the inhibition of viability was 53.9% (active). Besides, the figures for the viability decrease (inhibition) in [7] and in [8] were 66.7% (active) and 22.4% (inactive), respectively. In addition, the red/green cell ratio (normalised) in experiment [9] was 0.95 (inactive). Moreover, the normalised cell number in experiment [9] (setting [15]) was found to be 0.93; in [9] (setting [16]), 0.88. The fold change in [14] (setting [17]) is 0.948 (inactive); in [14] (setting [18]), 1.94. Moreover, the figures for the cell count in experiment [14] (setting [19]) and in experiment [14] (setting [20]) were 8510 and 8980, respectively. The z-score in experiment [12] was -0.435 (inactive).
Turning to `COc1ccc(Cc2cnc(N)nc2N)cc1OC`, the nuclear beta-catenin stimulation in experiment [1] (at 10 µM) was -0.5% (inactive); in [1] (stimulation, at 2 µM), -0.6%. Moreover, the insulin secretion stimulation in experiment [2] is 0.9% (inactive). The viability decrease in experiment [3] was -3.05% (inactive). Also, the tube area decrease in experiment [4] was -28.9% (inactive). Further, the GLP1 secretion stimulation in experiment [5] is 2.9% (inactive). Also, in experiment [6], the inhibition of viability was -12.4% (inactive). For the same compound, the figures for the viability decrease (inhibition) in experiment [7] and in [8] were 6.9% (inactive) and -5.4% (inactive), respectively. Besides, in [9], the red/green cell ratio (normalised) was 1.2 (inactive). Moreover, the normalised cell number in [9] (setting [15]) was 1.03; in experiment [9] (setting [16]) it was 1.23. In addition, the values for the fold change in experiment [14] (setting [17]) and in experiment [14] (setting [18]) were 1.04 (inactive) and 0.896, respectively. The cell count in [14] (setting [19]) was 9080; in experiment [14] (setting [20]), 8710. Besides, the remaining NAD in experiment [11] was 10 nM (inactive).
For the compound `NC(=O)c1cc[n+](CC2=C(C(=O)[O-])N3C(=O)[C@@H](NC(=O)Cc4cccs4)[C@H]3SC2)cc1`, in experiment [13], the parasite load remaining is 91.4% (inactive). In addition, in experiment [13], the viability was 73.4%. Further, the nuclear beta-catenin stimulation in [1] (at 10 µM) is -2.2% (inactive); in experiment [1] (stimulation, at 2 µM) it was -0.6%. Further, the insulin secretion stimulation in [2] is 11.8% (inactive). For the same compound, in experiment [3], the viability decrease was 10.6% (inactive). Besides, the tube area decrease in experiment [4] is -7.6% (inactive). For the same compound, the GLP1 secretion stimulation in experiment [5] was 0.9% (inactive). In addition, the inhibition of viability in [6] was -2.6% (inactive). In addition, the viability decrease (inhibition) in [7] was 3.4% (inactive); in experiment [8] it was 5.4% (inactive). Further, in experiment [9], the red/green cell ratio (normalised) is 0.75 (inactive). The results for the normalised cell number in [9] (setting [15]) and in [9] (setting [16]) were 1.26 and 0.94, respectively. Besides, the fold change in experiment [14] (setting [17]) is 0.969 (inactive); in experiment [14] (setting [18]), 0.479. For the same compound, the cell count in [14] (setting [19]) was 9810; in experiment [14] (setting [20]) it was 10100. In experiment [11], the remaining NAD was 10 nM (inactive).
